This is a sample that favours compounds with a hit; in the whole collection about 1.6% have one here.
KCNQ2 block = KCNQ2 (rat) channel inhibition; O88943; CHO-K1 KCNQ2, FluxOR thallium flux, 20 min; active compounds read low; B-score at 10 µM; 310,000 compounds, 1.1% hits; AID 2156;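 active = fluorescence ratio B-score at most minus 3 library SDs, with starting brightness B-score within 2 library SDs, cut at about -5.5 in these data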
KCNQ2 enhance = enhances the rat KCNQ2 potassium channel. O88943. CHO-K1 KCNQ2, FluxOR thallium flux fluorescence; active compounds read high. B-score at 10 µM. 310,000 compounds, 0.54% hits;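 active = fluorescence ratio B-score at least 3 SD of library B-scores, with initial fluorescence B-score within 3 of them, cut at about 5.3 in these data; same plate scores as AID 2156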;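 note: B-score of peak minus minimum over baseline fluorescence ratio after K+ and Tl+ stimulus; positive B-score means potentiation of KCNQ2 with more thallium influx and brighter signal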
Kir21 conf inh = confirmation of mouse Kir2.1 potassium channel inhibitors; shares compounds with KCNQ2 enhance; Kir2.1-expressing cells, FluxOR thallium flux fluorescence; active compounds read low; Tl flux remaining, % of negative control (active compounds read low), % at 10 µM; 2,300 compounds, 41% hits;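 active = Primary-screen hit whose thallium flux fell at least 3 control SD below untreated wells in both duplicates, with normal baseline fluorescence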
Target sequence (P35561 whole entry, looked up): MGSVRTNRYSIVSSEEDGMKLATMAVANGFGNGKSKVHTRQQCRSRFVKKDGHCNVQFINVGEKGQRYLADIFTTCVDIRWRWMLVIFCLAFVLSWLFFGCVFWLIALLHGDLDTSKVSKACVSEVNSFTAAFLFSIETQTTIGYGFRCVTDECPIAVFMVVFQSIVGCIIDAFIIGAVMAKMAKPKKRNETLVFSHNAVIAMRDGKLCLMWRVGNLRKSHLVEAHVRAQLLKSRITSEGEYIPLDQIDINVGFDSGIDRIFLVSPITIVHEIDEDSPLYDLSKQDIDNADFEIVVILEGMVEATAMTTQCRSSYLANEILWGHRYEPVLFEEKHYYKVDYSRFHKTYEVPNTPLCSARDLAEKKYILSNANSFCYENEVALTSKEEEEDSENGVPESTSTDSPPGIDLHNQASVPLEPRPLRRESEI
HEK293 ctr = counter-screen for Kir2.1 inhibitors: effect in parental HEK293 cells; AID 2105; shares compounds with KCNQ2 enhance; FluxOR thallium flux fluorescence; 0% = unstimulated blank wells; 2,300 compounds, 19% hits; FluxOR signal as % of negative control (100 = no effect), % at 10 µM;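 active = dye signal at least 3 control SD above or below untreated wells in both duplicates, raw fluorescence within 3, either direction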;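 note: percent is based on the flux ratio of peak minus minimum fluorescence over baseline F0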
CHO-K1 Tl ctr = parental CHO-K1 activity in KCNQ2 potentiator counter-screen | parental CHO-K1 cells, FluxOR thallium flux fluorescence; zero = vehicle mean+3SD, 100% = vehicle-minus-blank window | activity increase over 3SD of controls, % at 10 µM | shares compounds with KCNQ2 enhance | 1,200 compounds, 43% hits;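 active = signal rise of at least 3 SD above the untreated control mean, in both duplicate wells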;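 note: counter screen of KCNQ2 potentiator hits so any rise reflects channel-independent effects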
KCNQ1 sel pot = selectivity of KCNQ2 potentiators: effect on human KCNQ1 | CHO KCNQ1 stable, FluxOR thallium flux fluorescence; beyond 3SD, as % of vehicle-control signal | shares compounds with KCNQ2 enhance | 1,200 compounds, 28% hits | activation over 3SD threshold, % at 10 µM;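 active = fluorescence ratio rise of at least 3 SD of vehicle wells above their mean, in both replicate wells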
KCNQ2 pot confirm = confirmation of rat KCNQ2 potassium channel potentiators. AID 2287. CHO-KCNQ2 cells, FluxOR thallium flux fluorescence. potentiation, less the hit threshold, % at 10 µM. 1,200 compounds, 68% hits. shares compounds with KCNQ2 enhance;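 active = fluorescence ratio rising 3 SD or more over the vehicle control mean in both replicates, plus primary screen hit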;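 note: peak minus minimum thallium fluorescence divided by baseline after K/Tl stimulus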
Kir21 spec = tests whether KCNQ2 potentiators also affect mouse Kir2.1. shares compounds with KCNQ2 enhance. HEK293 Kir2.1, FluxOR thallium flux fluorescence. activity over 3SD threshold, % at 10 µM. 1,200 compounds, 2% hits. AID 2345;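 active = fluorescence ratio rise of at least 3 SD above the vehicle-control mean, seen in both replicates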
KCNQ2 W236L pot = potentiates the retigabine-insensitive rat KCNQ2 W236L mutant channel; CHO KCNQ2-W236L, automated patch clamp current; shares compounds with KCNQ2 enhance; 940 compounds, 10% hits; AID 2558; current increase over 3SD of negative controls (%), active compounds read high, % at 25 µM;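 active = current increase at least 3 SD of the untreated controls above them in both duplicate recordings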
Hits are given with their value; n = inactive; x = no result given; + = active, no number.

SMILES | KCNQ2 block | KCNQ2 enhance | Kir21 conf inh | HEK293 ctr | others
CCOC(=O)COc1c(OC)cc(Cl)cc1C1Nc2ccccc2C(=O)N1c1ccc(F)cc1 (stereo not given) | n | x | x | x
O=C(CSc1c2c(nc3cc(Cl)ccc13)CCCC2)NCc1ccco1 | n | x | 57.0% | n
COc1cc(CNc2cccc(F)c2)cc(Br)c1O | n | 11.2 | n | n | CHO-K1 Tl ctr=2.4;KCNQ1 sel pot=n;KCNQ2 pot confirm=n;Kir21 spec=n
CCN(CCNCC(O)COc1ccccc1C(C)C)c1cccc(C)c1 (stereo not given) | n | x | 33.0% | n
O=C(CCc1cccc(Cl)c1)N1CCCC(Nc2ccccc2)C1 (stereo not given) | -7 | n | 70% | n
CCc1noc(C)c1C(=O)N1CCCSC1=Nc1ccccc1Cl | n | x | x | x
Cc1occc1C(=O)Nc1ccc2c(c1)CCC2 | n | 7.2 | n | n | CHO-K1 Tl ctr=n;KCNQ1 sel pot=n;KCNQ2 pot confirm=32.3;Kir21 spec=n;KCNQ2 W236L pot=n
CCN(CC)CC#CCC(O)(c1ccccc1)c1ccccc1 | n | x | x | x
COc1ccc(CNCCC(c2ccc(OC(C)C)cc2)c2ccccc2OC)cc1 (stereo not given) | n | x | 29.0% | n
CCCCC(CC)C(=O)N1CCN(C(=O)c2ccco2)CC1 (stereo not given) | n | x | x | x
CCN(CC(=O)Nc1ccc(NC(C)=O)cc1)C(=O)/C=C/c1ccc2c(c1)OCO2 | n | x | x | x
Cc1nc(N2CCN(Cc3ccccc3)CC2)nc2c1C(=O)CC(C)C2 (stereo not given) | n | x | 65% | n
O=C(COc1ncnc2ccc(Br)cc12)N1CCOCC1 | n | n | x | x
C#CCNC(=O)C1=C[C@@H](C(C)(C)C)C[C@@H](OCc2ccc(CO)cc2)O1 | n | x | x | x
O=C1c2ccc3c4c(ccc(c24)C(=O)N1c1ccc(O)cc1)C(=O)N(c1ccc(O)cc1)C3=O | n | 11 | n | n | CHO-K1 Tl ctr=2.5;KCNQ1 sel pot=45;KCNQ2 pot confirm=n;Kir21 spec=n
Cn1nc(-c2ccc(Cl)cc2)cc1NC(=O)CSCC(=O)O | n | n | x | x
CCC(NC(=S)NCc1ccc(F)cc1)c1ccccc1 (stereo not given) | n | n | 58% | 62%
Cc1ccc(C)c(NS(=O)(=O)c2c(C)ccc3nsnc23)c1 | n | x | x | x
CCC1c2ccc(C)n2CCN1C(=O)Nc1ccccc1C(=O)OC (stereo not given) | n | x | x | x
Cc1coc2cc3oc(=O)c(CCC(=O)N4CCC(C(=O)O)(c5ccccc5)CC4)c(C)c3cc12 | n | x | x | x
O=C(CN1CCSCC1)N/N=C/c1ccc(F)c(F)c1 | n | x | x | x
O=C(Nc1nnc(-c2ccc3c(c2)CCCC3)o1)c1ccccc1Cl | n | 9.4 | n | n | CHO-K1 Tl ctr=n;KCNQ1 sel pot=n;KCNQ2 pot confirm=12;Kir21 spec=n;KCNQ2 W236L pot=n
CCC(=O)N(CCC(Cc1ccccc1)c1ccco1)Cc1ccco1 (stereo not given) | n | x | 54% | n
COCCOC(=O)/C(=C/c1ccc(OC(=O)c2ccccc2)cc1)C(C)=O | n | n | x | x
CN[C@H]1CC[C@@H](c2ccc(Cl)c(Cl)c2)c2ccccc21 | n | x | 32% | n
SMILES | KCNQ2 block | KCNQ2 enhance | Kir21 conf inh | HEK293 ctr | others
O=[N+]([O-])c1ccc(N2CCN(c3cccc(Cl)c3)CC2)cn1 | n | n | x | x
Cc1ccc2c(CN3CCCCC3C)cc(=O)oc2c1 (stereo not given) | n | n | x | x
CCCn1c(=NC(=O)c2ccco2)c(C(=O)OCC)cc2c(=O)n3ccccc3nc21 | n | n | x | x
O=C(CCS(=O)(=O)c1ccc(Br)cc1)NCc1ccco1 | n | n | x | x
CCC(CC)C(=O)N1c2ccc(F)cc2CCC1C (stereo not given) | n | x | x | x
O=C(NC(=S)Nc1ccc(C(F)(F)F)cc1)c1csnn1 | n | 21.2 | n | 398.0% | CHO-K1 Tl ctr=2.2;KCNQ1 sel pot=n;KCNQ2 pot confirm=69.4;Kir21 spec=n;KCNQ2 W236L pot=n
Cc1ccc(Nc2nc(-c3cccs3)cs2)nc1 | n | n | n | n
CCN(CC)c1ccc(S(=O)(=O)N2CCOCC2)cc1NC(=O)CSC(=S)N1CCCC1 | n | x | x | x
Cc1ccc(S(=O)(=O)/N=C/c2c(O)ccc3ccccc23)cc1 | n | x | x | x
CN1CCC(OC(=O)c2ccc(Br)cc2)CC1 | n | n | x | x
CCC1=NN(C(=O)c2ccc([N+](=O)[O-])cc2)C(O)(c2ccccc2)C1 (stereo not given) | n | n | x | x
O=C(Nc1cccc2c1CCCC2)c1ccccc1Cl | n | n | x | x
CC1=C(C(=O)OCC2CCCO2)C(c2ccsc2)C2=C(CCCC2=O)N1 (stereo not given) | n | n | x | x
COc1ccccc1NC(=O)C(=O)NNC(=O)COc1ccc2ccccc2c1 | n | 23 | n | n | CHO-K1 Tl ctr=41;KCNQ1 sel pot=n;KCNQ2 pot confirm=28;Kir21 spec=n;KCNQ2 W236L pot=n
CCN(c1ccccc1)S(=O)(=O)c1ccc(C(=O)Nc2ncccc2O)cc1 | n | x | x | x
Cc1cc(C)cc(OCCN2CCOCC2)c1 | n | n | x | x
Cc1cc(C)c2nc(N3CCC(C(=O)NCCCN4CC(C)CC(C)C4)CC3)sc2c1 (stereo not given) | -6.4 | n | 50% | n
COc1ccc(C(=O)Nc2cccc3ccccc23)cc1 | n | x | x | x
CNc1nc(C)cc(C)c1S(=O)(=O)c1ccc(C)cc1 | n | x | n | n
CCOC(=O)c1cc2c(s1)-c1c(C)cccc1OC2 | n | x | x | x
[O-][n+]1c2c(nc3c1-c1ccccc1C3O)CCCC2 (stereo not given) | n | n | x | x
CC(OC(=O)c1cccc(-n2cnnn2)c1)C(=O)Nc1cccc(Cl)c1 (stereo not given) | n | n | n | n
COc1ccccc1/C=C/C(=O)NCCc1ccccn1 | n | n | x | x
CC1CCc2c(sc(NS(=O)(=O)c3ccccc3)c2C(=O)OC(C)C)C1 (stereo not given) | n | n | n | n
CCn1c(SCC(=O)Nc2cc(S(=O)(=O)N3CCOCC3)ccc2OC)nnc1-c1ccncc1 | n | x | x | x
SMILES | KCNQ2 block | KCNQ2 enhance | Kir21 conf inh | HEK293 ctr | others
CC1CN(C(=O)CCC(=O)NCCCN2CCN(Cc3ccccc3)CC2)c2cc(Cl)ccc2O1 (stereo not given) | n | x | 61.0% | n
COc1cccc(SCc2noc(C(=O)NCCC(C)C)c2C(=O)NCCC(C)C)c1 | n | x | x | x
Cc1ccc(OCCCCNC2CCCC(C)C2C)c(C)c1 (stereo not given) | n | x | n | n
CC(NC(=O)CN1C(=O)NC(C)(c2cccc3ccccc23)C1=O)c1ccccc1 (stereo not given) | n | n | x | x
CN(C(=O)CCN1C(=O)S/C(=C\c2ccccc2)C1=O)C1CCS(=O)(=O)C1 (stereo not given) | n | n | x | x
CCOc1ccccc1C(=O)NC(C(=O)OCC(=O)Nc1nnc(-c2ccccc2)o1)C(C)C (stereo not given) | n | x | x | x
Cc1cccc(N2CCN(C(=O)CCC(=O)N3CC(C)Oc4ccc(C)cc43)CC2C)c1 (stereo not given) | n | x | x | x
O=C(Nc1cccc(O)c1)c1cc(S(=O)(=O)N2CCCC2)ccc1Cl | n | 5.31 | n | n | CHO-K1 Tl ctr=39.5;KCNQ1 sel pot=n;KCNQ2 pot confirm=n;Kir21 spec=n

From PubChem BioAssay
